Values joined by “and” are separate entries in the source; they are usually repeats but may differ in a detail not shown here. Equal entries are not always repeated. About 31,000 (8.9%) of roughly 350,000 compounds were called active. Not shown: some 15% with an inconclusive outcome. Calls come from the whole dose curve; as a rule, active = well fitted inhibition curve with a large enough effect; inconclusive = small, poorly fitted or top-dose-only effect; inactive = no such curve, though single readings can be large or run the other way. The list comes from a sample in which actives are over-represented; it also holds similar structures and randomly drawn compounds. Where a call stands in place of a potency, no number is given. Some structures have more than one record in an assay (separate samples or runs), and their calls can disagree.
Potency is the fitted concentration of half-maximal effect.

This assay deals with Histone-lysine N-methyltransferase EHMT2 (Homo sapiens) (UniProt Q96KQ7). Kind of assay: qHTS Assay for Inhibitors of Histone Lysine Methyltransferase G9a. Note: nearly all actives have a fitted effect of over 75% in size. The settings on record: G9a H3K9 monomethylation, AlphaScreen, 2 h; series mostly up to 59 µM. In short, it runs like this: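 Using a bead-based AlphaScreen, monomethylated H3K9 product from 2 h room-temperature reactions (G9a 20 nM, peptide 500 nM, SAM 20 uM) was detected with 0.5 ug/mL rabbit anti-H3K9me1 antibody.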
Histone-lysine N-methyltransferase EHMT2 (Homo sapiens), sequence (Q96KQ7 913-1193 limits assumed): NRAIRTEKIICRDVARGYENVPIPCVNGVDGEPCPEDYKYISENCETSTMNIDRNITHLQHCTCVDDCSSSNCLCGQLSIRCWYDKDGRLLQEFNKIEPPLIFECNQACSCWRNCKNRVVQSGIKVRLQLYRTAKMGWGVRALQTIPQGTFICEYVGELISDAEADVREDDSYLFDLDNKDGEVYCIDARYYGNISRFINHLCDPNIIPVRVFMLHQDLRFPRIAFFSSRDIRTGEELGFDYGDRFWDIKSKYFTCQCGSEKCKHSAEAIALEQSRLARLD
Background: qHTS replaces the single test concentration by a dilution series.
As to `O=C(NNC(=O)c1cc(-c2ccccc2Cl)nc2ccccc12)c1csc(N2CCOCC2)n1`, the activity, negative = inhibition was 10% [at 2.33 µM] (inactive).
Take `O=C(O)C1CCCN1S(=O)(=O)c1ccc2c(c1)CCC2` (stereo unspecified): the Potency is 56.2 µM (active).
On to `O=C(COC(=O)c1ccccc1)Nc1cccc(S(=O)(=O)N2CCOCC2)c1`, for which the activity, negative = inhibition is 2.49% [at 102 µM] (inactive).
Take `CCn1c(SCC(=O)Nc2nccs2)nnc1-c1ccncc1`: the activity, negative = inhibition is -2.99% [at 12.7 µM] (inactive).
For the molecule `Nc1ccc(-c2nnc(-c3ccccc3)o2)cc1`, the Potency result is “inactive”.
For the molecule `COc1ccccc1CC(=O)NCCc1c[nH]c2ccccc12`, the Potency entry is “inactive”.
On the same count and under the same terms, the result for `CCn1c(C)c(C)c2cc(C(=O)N3CCN(c4cccc(C)c4C)CC3)ccc21` reads 39.8 µM (active); that for `COc1ccc(C(=O)O/N=C(\N)Cc2ccc(Cl)cc2Cl)cc1OC`, “inactive”; that for `CCC(CC)c1nnc(NC(=O)/C=C/c2ccco2)s1`, “inactive”.
In the case of `N#Cc1ccc(C2N=C(c3ccccc3)NO2)cc1` (stereo unspecified), the activity, negative = inhibition was 13.3% [at 102 µM] (inactive).
As to `O=C(NCCc1csc(-c2ccc(C(F)(F)F)cc2)n1)C(=O)Nc1ccc(F)c(Cl)c1`, the Potency entry was “inactive”.
For the molecule `O=C1c2ccccc2C(=O)N1CCC(O)C[N+](=O)[O-]` (stereo unspecified), the Potency was 31.6 µM (active).
Same read-out and setting: to `COc1ccc(N2CCN(S(=O)(=O)c3ccc4c(c3)NC(=O)C(C)C(=O)N4)CC2)cc1` (stereo unspecified) belongs “inactive”; to `O=C(NCc1ccccc1CN1CCCC1)C1CCN(S(=O)(=O)c2ccc(Cl)cc2)CC1`, “inactive”.
Consider `COCCCN(C(=O)CSCc1ccc(C)cc1)c1c(N)n(Cc2ccccc2)c(=O)[nH]c1=O`, for which the activity, negative = inhibition was -49.2% [at 102 µM] (inactive).
With `CC(C)CCN1CCN=C1N(C)C`, the activity, negative = inhibition was 11% [at 2.33 µM] (inactive).
Turning to `O=C1CCN(CCCc2ccccc2)CCN1CCO`, the Potency entry is “inactive”.
Same read-out and setting: the result for `CC(C)Cn1c(N)c(C(=O)COC(=O)C2CCCN2C(=O)c2cccs2)c(=O)n(C)c1=O` (stereo unspecified) reads “inactive”; that for `CCC(C)NC(=O)Cn1c(=O)n(-c2ccc(Cl)cc2)c(=O)c2c3c(sc21)CCCC3` (stereo unspecified), “inactive”.
Consider `CC(=O)N1Cc2ccccc2CC1C(=O)O` (stereo unspecified), for which the Potency is 17.8 µM (active).
For the molecule `CC(c1nnc(SCC(=O)Nc2sccc2C#N)n1-c1ccc(Cl)cc1)N(C)C` (stereo unspecified), the Potency is 50.1 µM (active).
The same measure, in the same setting: the result for `COc1ccc(C2=NN(c3nc4ccccc4s3)C(=O)C2)cc1` reads “inactive”; that for `NC(=O)NC(=O)C(OC(=O)CCNS(=O)(=O)c1ccccc1)c1ccccc1` (stereo unspecified), “inactive”.
Same read-out and setting: the result for `CCOC(=O)c1sc(NC(=O)CSc2n[nH]c(CC)n2)nc1C` reads “inactive”; that for `CCOC(=O)c1ccc(NC(=S)N2CCN(c3ccccn3)CC2)cc1`, “inactive”; that for `CCCC12CN3CC(CCC)(CN(C1)C3c1c[nH]c3ccc(OC)cc13)C2=O` (stereo unspecified), “inactive”.
As to `COc1ccc(/C(C)=N/NC(=O)c2ccc3nc[nH]c3c2)cc1`, the Potency entry was “inactive”.
The same measure, in the same setting: to `COc1ccc(-n2cnc3cc(C(=O)NC4CCCC4)ccc32)cc1` belongs “inactive”; to `CCOc1ccccc1CNC(=O)C1CCCN(S(=O)(=O)c2ccc3c(ccn3C)c2)C1` (stereo unspecified), “inactive”; to `CCc1ccccc1OCC(=O)Nc1ccc2c(c1)OCCO2`, “inactive”.
On the same count and under the same terms, to `CCOc1ccc(C(=O)CCN2CCOCC2)cc1` belongs 39.8 µM (active).
For `O=C(O)c1ccc(/C=N/NC(=O)c2ccc(Br)cc2)cc1`, the Potency entry is “inactive”.
`Cc1oc2c(c1C(=O)N1CCOCC1)C(=O)c1ccccc1C2=O`: the Potency result was “inactive”.
As for `O=S(=O)(c1ccc2nc(N3CCN(c4cccc(Cl)c4)CC3)ccc2c1)N1CCCCC1`, the Potency result was “inactive”.
Same read-out and setting: to `N#Cc1nc(/C=C/c2ccc(F)cc2)oc1NCc1ccc(F)cc1` belongs “inactive”.
Still for that read-out and setting: to `CCOC(=O)CSc1nc2c(c(=O)n(C)c(=O)n2C)n1Cc1ccccc1F` belongs “inactive”; to `CCC1CCCCN1S(=O)(=O)c1ccc(NC(=O)c2cc(=O)c3ccccc3o2)cc1` (stereo unspecified), “inactive”.
Still for that read-out and setting: the result for `Cc1cc(C)cc(OCC(=O)NC(C)c2ccccc2)c1` (stereo unspecified) reads 79.4 µM (active); that for `CN(C)S(=O)(=O)c1cccc(NC(=S)N/N=C/C(=O)c2ccccc2)c1`, “inactive”.
As to `O=C1C(=O)N(CCN2CCOCC2)C(c2ccccn2)/C1=C(/O)c1ccc(Cl)cc1` (stereo unspecified), the Potency was 7.94 µM (active).
Consider `Cc1cccc(NC(=O)c2ccc(F)c(S(=O)(=O)N(C)C3CCCCC3)c2)c1`, for which the Potency entry is “inactive”.
Regarding `CC(=O)Nc1nc(C)c(-c2csc(Nc3ccc(S(N)(=O)=O)cc3)n2)s1`, the Potency entry was “inactive”.
On to `Cc1ccc(S(=O)(=O)N(CC(=O)NCc2ccco2)c2ccccc2C)cc1`, for which the Potency result was “inactive”.
On the same count and under the same terms, the result for `CCOC(=O)c1c(NC(=O)c2ccc(S(=O)(=O)N(C)CC3CCCO3)cc2)sc2c1CC(C)(C)NC2(C)C` (stereo unspecified) reads “inactive”.
`CN(Cc1ccccc1)c1ncnc2onc(-c3ccc(F)cc3)c12`: the Potency entry was “inactive”.
Same read-out and setting: to `COc1ccccc1CNc1ccc(-c2nc(-c3ccccc3C)no2)cc1[N+](=O)[O-]` belongs “inactive”; to `Cc1c(CC(=O)N2CCN(C(=O)C3COc4ccccc4O3)CC2)c(=O)oc2c(O)c(O)ccc12` (stereo unspecified), 12.6 µM (active); to `O=C1CC(c2cccc(F)c2)C2=C(CCCC2=O)N1` (stereo unspecified), “inactive”.
Still for that read-out and setting: the result for `CCOC(=O)c1c(S(=O)(=O)N2CCCC(C(=O)NCc3ccc(F)cc3)C2)c(C)n(CC)c1C` (stereo unspecified) reads “inactive”.
The same measure, in the same setting: to `CC1CCC2(CC1)N=C(c1ccccc1)C(=O)N2CC(=O)Nc1ccc(F)c(Cl)c1` (stereo unspecified) belongs “inactive”.
As to `CC(=O)Nc1ccc(S(=O)(=O)Nc2cc(C)cn(Cc3ccc(C)cc3)c2=O)cc1`, the Potency was 44.7 µM (active).
Regarding `O=C(c1cccc(F)c1)N1CCN(c2ccc([N+](=O)[O-])c(N3CCCCC3)c2)CC1`, the activity, negative = inhibition was 21.2% [at 0.501 µM] (inactive).
On to `S=C(Nc1cccnc1)Nc1ccccn1`, for which the activity, negative = inhibition is -8.13% [at 2.33 µM] (inactive).
On to `CCOCC(=O)Nc1ncc(S(=O)(=O)c2ccc([N+](=O)[O-])cc2)s1`, for which the Potency was 35.5 µM (active).
Take `O=C(Cn1cnc2ccccc2c1=O)Nc1cccc(S(=O)(=O)N2CCCCC2)c1`: the activity, negative = inhibition is 6.9% [at 102 µM] (inactive).
For the molecule `CCN(CC)S(=O)(=O)c1ccc(N2CCOCC2)c(NC(=O)C2CSC3(C)CCC(=O)N23)c1` (stereo unspecified), the Potency entry was “inactive”.
Regarding `COCCNc1ccc(-c2n[nH]c(=O)c3ccccc23)cc1[N+](=O)[O-]`, the activity, negative = inhibition was -2.77% [at 102 µM] (inactive).
Consider `C1=C(N2CCOCC2)/C(=C/c2nc3ccccc3[nH]2)CC1`, for which the Potency is 20 µM (active).
On to `CC(=O)c1ccc(Oc2cc(C)nc(-n3nc(C)cc3C)n2)cc1`, for which the Potency result is “inactive”.
Turning to `O=C(NCc1ccc(Cl)cc1)c1ccc2c(c1)nnn2C1CCCC1`, the Potency entry was “inactive”.
For the molecule `CC1CCN(c2nc3ccc(C(=O)N4CCN(c5ccccc5)CC4)cc3s2)CC1`, the Potency entry was “inactive”.
Still for that read-out and setting: to `CCc1ccccc1N(C)C(=O)C1CCCN(c2ncnc3onc(-c4ccc(F)cc4)c23)C1` (stereo unspecified) belongs “inactive”; to `O=C(Nc1ccccc1C(=O)N1CCOCC1)c1ccc(Cl)cc1`, “inactive”.
Take `O=C(CN1C(=O)c2ccccc2C1=O)NCc1ccc(C(=O)O)cc1`: the Potency result was “inactive”.
Turning to `COc1ccccc1C(=O)Nc1c(C(=O)N(C)Cc2ccccc2)sc2nc(C)c(Cl)c(C)c12`, the Potency result was “inactive”.
On the same count and under the same terms, the result for `COc1ccc(C(=O)OCC(=O)c2ccc(Cl)s2)c(OC)c1OC` reads “inactive”.
On the same count and under the same terms, to `COc1cccc(NS(=O)(=O)c2ccc(-c3coc(C)n3)cc2)c1` belongs “inactive”; to `COCCNc1cc(-c2ccccc2)nc2cc(-c3cccc(F)c3)nn12`, “inactive”.
Same read-out and setting: to `Cc1ccc(C(=O)N2CCN(C(=O)N3CCOCC3)CC2)cc1` belongs “inactive”; to `CC(C)Oc1ccc(NC(=O)c2cc3ccccc3o2)cc1`, “inactive”; to `O=C(O)C(c1ccccc1)N1C(=O)/C(=C\c2ccc(-c3cccc(Cl)c3)o2)SC1=S` (stereo unspecified), 39.8 µM (active).
With `Cc1csc2nc(COC(=O)c3cccc(N(C)C)c3)cc(=O)n12`, the activity, negative = inhibition was 3.53% [at 2.33 µM] (inactive).
On to `COc1ccc(-c2noc(CSc3nnc(-c4ccccc4)n3-c3ccc(F)cc3)n2)c(OC)c1`, for which the Potency result is “inactive”.
Regarding `COc1cccc(CNC(=O)CCCC(=O)Nc2cccc([N+](=O)[O-])c2)c1`, the activity, negative = inhibition was 26.3% [at 102 µM] (inactive).
Turning to `CCCC(=O)NC(=S)Nc1ccc(CN2CCOCC2)cc1`, the activity, negative = inhibition was -25.8% [at 102 µM] (inactive).
Regarding `COc1cc(OC)nc(NC(=O)CCl)n1`, the Potency result is “inactive”.
Same read-out and setting: the result for `N#C/C=C1\Sc2ccccc2C(=O)N1CC(=O)N1CCN(S(=O)(=O)c2ccccc2)CC1` reads 70.8 µM (active).
Still for that read-out and setting: to `CCOc1ccccc1OCC(=O)Nc1ccccc1C(=O)NC1CC1` belongs “inactive”; to `Cc1cc(C)cc(NS(=O)(=O)c2cc3c(cc2C)NC(=O)CO3)c1`, “inactive”.
In the case of `Cc1cccc(-c2nc(CS(=O)CC(=O)NC(C)CCc3ccccc3)c(C)o2)c1` (stereo unspecified), the Potency entry was “inactive”.
On the same count and under the same terms, to `CCCC1C(=O)N2C(N(C)C)=Nc3ccc(C)cc3N2C1=O` (stereo unspecified) belongs 3.55 µM (active).
On the same count and under the same terms, the result for `COc1ccc(N2C(=O)C3CCCN3C2c2cccc(OC)c2)cc1` (stereo unspecified) reads “inactive”; that for `CC(=O)Nc1ccc(C(=O)N(C2=NC(C)CS2)c2ccc(Cl)cc2)cc1` (stereo unspecified), “inactive”.
Same read-out and setting: to `Cn1cnc([N+](=O)[O-])c1Sc1ccccc1` belongs “inactive”.
On to `S=c1[nH]nc(-c2cccs2)n1/N=C/c1cccs1`, for which the Potency is 1.26 µM (active).
Regarding `CCn1c(CNC(=O)C23CC4CC(CC(C4)C2)C3)nnc1SCC(=O)Nc1ccc(OC)cc1`, the Potency result was “inactive”.
On the same count and under the same terms, the result for `CN(C)CCCNC(=S)NCc1ccc(Cl)cc1` reads “inactive”; that for `Cn1c(SCC(=O)c2ccc(F)cc2)nnc1-c1ccccn1`, “inactive”.
Turning to `CCOC(=O)c1ccccc1NC(=O)c1sc2nc(-c3ccc(F)cc3)cn2c1C`, the Potency result was “inactive”.
The same measure, in the same setting: to `C=CCn1c(SCn2nnc3ccccc3c2=O)nnc1-c1ccc(Cl)cc1` belongs 44.7 µM (active); to `CCOC(=O)c1ccccc1NC(=O)CSc1nc2ccccc2c(=O)[nH]1`, “inactive”; to `COc1ccccc1Nc1c2c(nc3ccc(NC(=O)/C=C/c4cc(OC)c(OC)c(OC)c4)cc13)CCCC2`, 14.1 µM (active).
For the molecule `CSCCC(NC(=O)c1ccco1)C(=O)NCCc1ccc(F)cc1` (stereo unspecified), the activity, negative = inhibition was 40.1% [at 12.7 µM] (inactive).
As to `COc1ccc(S(=O)(=O)N2CCOCC2)cc1NC(=O)CSc1cc(C)ccc1C`, the activity, negative = inhibition was 3.19% [at 0.501 µM] (inactive).
For `COc1ccc(C2=NS(=O)(=O)N(C)C(C(=O)NC(C)c3ccccc3)=C2)cc1` (stereo unspecified), the Potency entry was “inactive and 14.1 µM (active)”.
On the same count and under the same terms, to `Cc1cccc(N=C2NN=C(c3c[nH]c4ccccc34)CS2)c1` belongs “inactive”.

These data come from PubChem BioAssay AID504332 (National Center for Advancing Translational Sciences (NCATS), 2011).
